Compounds with a hit are over-represented: about 9.6% of the library has one in this group of screens.
Cav3 T inh: blocks human Cav3.2 T-type calcium channel. AID 449739. Cav3.2-expressing cells, Fluo-4 calcium fluorescence FDSS; stronger effect = lower value. actives 4% (n = 100,000). B-score at 10 µM;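 active means single-dose well whose peak fluorescence ratio is a statistical outlier from its plate by either plate-standardised score or position-corrected B-score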
PostGolgi ctrl: yeast control strain growth, post-Golgi counter-screen; inhibition, % at 10 µM; actives 5% (n = 98,000); efflux-deficient yeast background strain, growth absorbance A615, 16 h
PLAP activator: activators of human placental alkaline phosphatase. P05187. purified PLAP enzyme, luminescent substrate read-out; stronger effect = higher value. activation fold at 20 µM. actives 1.2% (n = 96,000). AID 696; in the data active means activation fold above about 2
PostGolgi yeast: growth inhibition of a yeast mutant, post-Golgi transport screen; AID 739; actives 0.9% (n = 98,000); inhibition, % at 10 µM; post-Golgi transport phenotypic cell assay;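 further: yeast cells grown in 1536-well plates; yeast grown about 18 h at 30C before absorbance read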
hDAT+cocaine: human DAT dopamine uptake with cocaine, either direction; actives 1.3% (n = 110,000); LLC-PK1 hDAT cells, [14C]-dopamine uptake with cocaine IC80; actives deviate in either direction; B-score at 10 µM;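 active means Z score or B-score, a plate-position-corrected score, falls beyond the plate's 99.7% confidence bounds, in either direction; inactive means both scores lie inside the 99.7% bounds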;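 further: scored against the spread of the other compound wells on the same plate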
The depositor's hits bear a star; x = no result shown; ! = not confirmed by another sample. Unless noted, no stated cut-off is given here; in the data, active means inhibition above about 30%; inactive means the rest.

SMILES	Cav3 T inh	PostGolgi ctrl	PLAP activator	PostGolgi yeast	hDAT+cocaine
Cc1ccc(CSc2ncnc3c2cnn3Cc2ccccc2)cc1	0.014	3	0.8	1	0.32
COc1ccc(Cn2c(C)c(C)c(C#N)c2NC(=O)Nc2ccc(Cl)cc2)cc1	0.0019	3	1.2	1	1.1
COc1ccc(-c2cc(=O)c3ccccc3o2)cc1	-0.63	x	x	x	0.081
S=c1[nH]nc(C2CCCCC2)n1/N=C/c1cccs1	x	22	1.1	2	x
Cc1ccc(NC(=O)CCC(=O)OCCCC(F)(F)C(F)(F)F)cc1	-1.7	2	1	-1	1
Cc1cc(O)c(C(C)C)cc1NS(=O)(=O)c1ccccc1	-2.3	5	1.1	1	0.23
Cc1cccc(-n2c(=O)c3c(n4cnnc24)-c2ccccc2CC32CCCCC2)c1	0.35	46*	1.3	-18	0.55
CN1CCN(CC(=O)N2CCn3c4c(c5cc(C6CCCCC6)ccc53)CCCC42)CC1 (stereo not given)	1.4	86*	1.8	53*	0.64
Cc1ccc(-c2nc(NCCN3CCOCC3)c3ccccc3n2)cc1	2	10	1.3	0	1.2
C=CCN(c1ccc(C(=O)N2CCCC2)cc1)S(C)(=O)=O	x	39*	1.4	5	-0.91
O=P(OC1CCCCC1)(OC1CCCCC1)C(O)c1c(Cl)cccc1Cl (stereo not given)	-4.6	36*	0.9	-3	0.63
CC(CC(=O)Nc1nc2ccccc2[nH]1)c1ccccc1 (stereo not given)	-5.7*	19	1.2	0	-0.88
C=CCOc1c(Cl)cc(C2NC(=O)NC(C)=C2C(=O)OC)cc1Cl (stereo not given)	-1.5	51*	0.9	7	-0.86
CCN(CC)CC(O)Cn1c2ccccc2c2ccccc21 (stereo not given)	0.011	0	0.8	1	-0.28
CNC(=S)N1CCN(c2c(F)cc3c(=O)c(C(=O)O)cn(C4CC4)c3c2OC)CC1C (stereo not given)	4.4*	3	1	5	0.86
COc1ccc(-c2csc(NC(CO)c3nc4ccccc4n3CCOCCO)n2)cc1 (stereo not given)	0.49	x	x	x	1.9
CCC(C)(C)NC(=O)C(c1ccc(F)cc1)N(Cc1ccco1)C(=O)CCC(=O)Nc1ccccn1 (stereo not given)	-8.8*	0	1.6	-4	0.9
O=C(Nc1nnc(-c2cccs2)o1)c1cccc(C(F)(F)F)c1	x	36*	2.1*	73*	-1.2
N#CC1=C(N)N(c2ccccc2Sc2ccccc2)C(=O)C1	0.57	35*	1.3	-7	2.1
CN(C1CCCCC1)S(=O)(=O)c1ccc(NC(=O)c2ccc(Br)o2)cc1	-3	35*	1.3	-7	0.46
COc1cccc(CNC(=O)c2cc3oc4ccccc4c3n2C)c1OC	0.3	10	1	8	-0.49
Cn1c(SCc2nnc(-c3ccccc3Br)o2)nc2sc3c(c2c1=O)CCC3	-1.8	45*	1.5	-9	0.88
Cc1ccc(C)n1-n1c(C)nc2sc3c(c2c1=O)CCCCC3	-5.6*	50*	0.9	-2	-0.42
Cc1cc(S(=O)(=O)N(Cc2ccc3c(c2)OCO3)CC2CCCO2)ccc1-n1cnnn1 (stereo not given)	x	0	1.6	1	1.4
Cc1ccccc1NC(=O)CN1CCC(n2nnc3ccccc32)CC1	1.4	-4	1	-6	0.7
SMILES	Cav3 T inh	PostGolgi ctrl	PLAP activator	PostGolgi yeast	hDAT+cocaine
COc1cc(COc2ccc3c(C)c(Cc4ccccc4)c(=O)oc3c2)cc(OC)c1OC	x	16	1	-6	0.65
CC1(c2cc([N+](=O)[O-])cc([N+](=O)[O-])c2)CC(C)(C)N(C(=O)c2ccccc2)c2ccccc21 (stereo not given)	0.22	21	1	2	-0.029
COC(=O)COc1ccc(S(=O)(=O)NCc2cccnc2)cc1C	0.18	1	0.8	2	-0.24
Nc1ccc(N2CCOCC2)c(Cl)c1	-0.97	-4	0.8	-7	-0.56
O=C(Nc1ccc(N2CCCC2)cc1)c1cccc(F)c1	-5.7*	5	0.8	12	0.52
CC(Sc1nnc(-c2ccc(Cl)cc2)n1C)C(N)=O (stereo not given)	-0.011	2	0.9	2	-0.038
O=C(NCc1ccccn1)C1CCC(=O)N1C1CCCC1 (stereo not given)	x	x	x	x	0.67
O=C(CC12CC3CC(CC(C3)C1)C2)NCO	0.063	1	1	4	-1.4
COc1ccc(-c2cc(C(=O)N3CC4(C)CC3CC(C)(C)C4)no2)cc1 (stereo not given)	-1.4	34*	1.5	-11	-0.48
O=S(=O)(Nc1ccccc1)c1ccc(Oc2ncc(C(F)(F)F)cc2Cl)cc1	0.3	59*	1.1	12	0.051
O=C(Nc1ccccc1C(F)(F)F)c1ccc(CN2CCC(Cc3ccccc3)CC2)cc1	-7.7*	7	1.2	5	-0.44
CCn1c(COc2cccc(OC)c2)nnc1SCC(=O)Nc1cccc(OC)c1	-2.3	6	1.7	-3	1.3
C=CCN1C(=O)C(O)=C(C(C)=O)C1c1ccccc1F (stereo not given)	0.8	1	1	-2	-0.039
Cc1ccc2nc(SCc3ccc([N+](=O)[O-])cc3)[nH]c2c1	-5.8*	5	1.2	0	1
O=C(NC(=S)NNC(=O)c1cccs1)c1ccco1	x	-2	2.2*	-16	x
Cc1ccc(-n2c(O)c(/C=N/n3cnnc3)c3ccccc3c2=O)cc1	-0.18	34*!	1.1	3	-0.27
COCCn1c(C)cc(C(=O)COC(=O)CCN2C(=O)c3ccccc3C2=O)c1C	0.6	13	0.9	5	0.0082
CCOC(=O)C1=c2/c(=C/c3ccccc3OC)c(N)c(C#N)n2C(=O)C(c2ccccc2OC)S1 (stereo not given)	x	-5	0.8	-8	x
CCCn1c2c(c(O)c(C(=O)Nc3ccccc3)c1=O)CCCC2	x	16	0.8	3	x
Cc1cccc(C)c1NC(=O)CSc1nnc([C@H](C)NC(=O)OC(C)(C)C)o1	0.31	24	1.1	4	1.2
O=C(c1ccc(Cn2c(=O)[nH]c3ccccc3c2=O)cc1)N1CCN(c2ccc(F)cc2)CC1	-9*	-2	1.1	1	0.053
O=C(c1ccc(COc2ccccc2Br)o1)N1CCCCCC1	-1.7	38*	1.1	-1	1.1
Cc1ccc(NC(=O)Cc2nc(CSc3nnc(-c4ccc5c(c4)OCO5)o3)cs2)cc1	-5.4*	21	0.9	15	0.0012
NC(=O)c1c(NC(=O)c2ccccc2)sc2c1CCc1ccccc1-2	0.56	4	0.9	-1	-0.37
CCN(CC)c1ccc(-c2nnc(SCC(=O)Nc3ccccc3C#N)n2-c2ccccc2)cc1	-2.4	7	1.3	-5	0.23
COC(C[C@@H]1O[C@H]1C(=O)COCc1ccccc1)OC	1.2	x	x	x	-0.51
CC1CC(c2ccccc2)n2nc(NC(=O)c3ccco3)nc2N1 (stereo not given)	-1.1	0	1.5	-6	-0.021
CCC1S/C(=C(\C#N)C(=O)NCc2ccco2)N(c2ccc(F)cc2)C1=O (stereo not given)	1.7	-7	1.1	4	0.47
COc1ccc(NC(=O)CSc2nc(C)c3c(c2C#N)CCCC3)cc1	-0.72	6	0.9	2	1
O=C(CSc1nnc(Cc2cccs2)n1Cc1ccco1)Nc1ccc(Cl)cc1Cl	x	25	1.3	0	0.65

Screening data deposited in PubChem by several laboratories.
